In PubChem BioAssay (NCI):
The panel holds about 83,000 compounds, 20% with a hit somewhere; the sample as a whole holds those more often.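 Cells were grown in 96-well plates and exposed to the test compound at a single concentration for 48 hours; results are reported as percent growth, with values below 10 considered active.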 A number with no mark means an inactive call. Active and inactive are the calls of the source.

system: CAKI-1 renal; test: NCI-60 one-dose screen, 48 h (100 = growth as untreated, 0 = no growth, -100 = all killed); settings: 10 µM unless noted
Experimental: Growth inhibition of the CAKI-1 human tumor cell line is measured as a screen for anti-cancer activity. Cells are grown in 96 well plates and exposed to the test compound for 48 hours. Compounds are tested at a single concentration, which is 10^-5 M for most compounds. The reported endpoint is percent growth (GI% or GIPRCNT), where numbers from 0 - 100% represent growth inhibition, and numbers from -100% - 0 represent cell death. For example, a value of 40 represents 60% growth inhibition. A value of 0 means no net growth occurred over the course of the experiment. A value of -40 indicates 40% of cells at the beginning of the experiment died by the end of the experiment. A value of -100 means all cells are dead at the end of the experiment.
NCI-60 Human Tumor Cell Lines Screen was performed using the standard one-dose NCI protocol, which is described in more detail at https://dtp.cancer.gov/discovery_development/nci-60/default.htm.
Compounds with GIPRCNT values below 10 were considered active. Activity score was based on GIPRCNT using the following formula: […]
Score is 0 for GIPRCNT values of 100 or above, 50 for GIPRCNT values of 0, and 100 for GIPRCNT values of -100.

| Compound | growth |
| --- | --- |
| Cc1ccc(/C(N)=N/C(N)=N/c2nc3ccccc3s2)cc1 | 76.8% |
| C#Cc1nc(/C=C\CCCCCCC(=O)NO)cs1 | -20.2% (active) |
| Cn1cc(-c2nn3cc(-c4ccncc4)nc3s2)c2cc(F)ccc21 | 63.4% |
| Cc1ccc(S(=O)(=O)NCCCNc2nccc(-c3[nH]c(-c4ccccc4)nc3-c3ccc(F)c(O)c3)n2)cc1 | 90.7% |
| Cc1ccc2c(n1)C(=O)C(Cl)=C(Nc1cccc(C(=O)OC(C)(C)C)c1)C2=O | 77.7% |
| COc1cc(C(C)=C(c2ccc(OCCN(C)C)cc2)c2ccc(OCCN(C)C)cc2)ccc1F | 101% |
| Cc1ccc(-c2nc(SCC(=O)c3ccccc3)nc(Nc3ccc(S(N)(=O)=O)cc3)c2C#N)cc1 | 51.5% |
| CCc1nnc(NC(=O)c2cc(-c3ccc(Cl)cc3Cl)oc2C)s1 | 80.9% |
| COCCOc1ccc2ncc(C#Cc3cncc(C(=O)Nc4ccc(CN5CCN(C)CC5)c(C(F)(F)F)c4)c3)n2n1 | 1.32% (active) |
| O=C1Nc2cc(Cl)ccc2/C1=C\c1ccc(OCc2ccccc2)cc1 | 89.3% |
| CN1CCN(Cc2ccc(NC(=O)c3cncc(C#Cc4cnc(N)nc4)c3)cc2C(F)(F)F)CC1 | 0.371% (active) |
| O=C(CCCCCCN1CC(=O)N2[C@@H](C3CC3)c3[nH]c4ccccc4c3C[C@H]2C1=O)NO | 69.3% |
| CCCCCCN1C=C/C(=C\C(=O)n2ccc3ccccc32)c2ccccc21 | 61% |
| Brc1ccc(-c2cc(-c3ccc4c(c3)OC=CO4)n[nH]2)s1 | 62.9% |
| O=C(/C=C/c1ccc(F)cc1)Nc1cccc2cccnc12 | 91.4% |
| C=C(C)[C@@H]1CC[C@]2(C(=O)N3CCN(C)CC3)CC[C@]3(C)[C@H](CC[C@@H]4[C@@]5(C)CC[C@H](OP(=O)(OCC)OCC)C(C)(C)[C@@H]5CC[C@]43C)[C@@H]12 | 61.2% |
| Cc1ccc(/C=N/Nc2nc(Nc3ccccc3)nc(Nc3ccc(S(N)(=O)=O)cc3)n2)cc1 | 61% |
| O=c1[nH][nH]c(-c2ccc(F)cc2)c1-c1nc2ccccc2s1 | 87.1% |
| Cc1ccc(NC(=O)Nc2nc3ccc([N+](=O)[O-])cc3s2)cc1 | -23.2% (active) |
| Brc1cc(-c2cc(-c3ccc4c(c3)OCCO4)[nH]n2)cs1 | 33.8% |

| Compound | growth |
| --- | --- |
| COc1ccc(/C=N/NC(=O)CSc2nc(-c3cnccn3)cc(-c3cccs3)c2C#N)cc1OC | 88.1% |
| CC1CC(=O)C2=C(C1)Nc1ccc(Br)cc1CC2c1c[nH]c2ccc(Br)cc12 (stereo not given) | 38.1% |
| N#C/C(=C\c1ccc(-c2ccc(Cl)cc2)o1)C(=O)Nc1ncc(Cc2ccc(Br)cc2)s1 | -7.28% (active) |
| CN1CCN(Cc2ccc(NC(=O)c3cncc(C#Cc4cnc5ccc(OCC6COC6)nn45)c3)cc2C(F)(F)F)CC1 | -92.8% (active) |
| CCCCCCNC(=O)Oc1ccc(/C(=C(/C)c2ccc(OC)cc2)c2ccc(OCCN3CCCCCC3)cc2)cc1 | 17.3% |
| O=C(Nc1ccccc1)Nc1nc2ccc([N+](=O)[O-])cc2[nH]1 | 27.1% |
| CCOC(=O)Nc1ccc2c(ccn2C(=O)c2cccc(F)c2)c1 | 45.1% |
| CC(C)NC(=O)c1cc(-c2ccc(NC(=O)Nc3ccc(F)cc3)cc2)nc2cccnc12 | 95% |
| Cc1nc(N)sc1-c1csc(Nc2ccc(C(F)(F)F)cc2)n1 | 33.9% |
| C=CCSC1=NC2C(N(CC)C(=O)N2CC)N1/N=C/C=C/c1ccccc1OC (stereo not given) | 49.5% |
| CN(C)S(=O)(=O)c1ccc(-c2nc(C(Cl)Cl)nc3cc(-c4ccc(F)cc4)nn23)cc1 | 3.68% (active) |
| O=C(CSc1nc2ccccc2c(=O)n1-c1ccccc1)Nc1ccc(S(=O)(=O)Nc2nccs2)cc1 | 59.1% |
| COc1cc(C(=O)c2cc(C(C)=O)c3c(C)cccn23)cc(OC)c1OC | 84.5% |
| NS(=O)(=O)c1cccc(Nc2nc(SCC(=O)c3ccc(Cl)cc3)nc3c2CCC3)c1 | 86.7% |
| Cc1ccc(C(=O)Nc2ccc(CNCCN3CCOCC3)c(C(F)(F)F)c2)cc1C#Cc1cnc2cccnn12 | 17.2% |
| COc1ccc(/C(=N\NC(N)=S)c2ccc(Cl)cc2)cc1OC | 31.2% |
| O=S(=O)(NCCCNc1nccc(-c2[nH]c(-c3ccccc3)nc2-c2ccc(F)c(O)c2)n1)c1cccc(F)c1 | 95.5% |
| NNc1nnc2nc(Nc3ccccc3)nc(Nc3ccc(S(N)(=O)=O)cc3)n12 | 94.5% |
| Cc1ccc(C(=O)CSc2nc3ccccc3c(=O)n2C)cc1 | 72.7% |
| Cc1ccccc1NC(=O)Nc1nc2ccc([N+](=O)[O-])cc2s1 | -19.4% (active) |
